# HEK cytotox: Cytotoxic Profiling in HEK 293 Cell Line of Diverse Libraries Using Quantitative High-Throughput Screening | HEK 293 viability, ATP luminescence (CellTiter-Glo), 48-72 h | Potency, µM (highest dose often 115 µM), most hits filed as inhibitors | 94,000 compounds, 6.6% hits; further: nearly all actives have a fitted effect of over 60% in size
#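 Viability of HEK 293 cells, plated at 250 cells/well, was judged by cellular ATP after compound treatment for 48 or 72 hr. Luminescence was imaged 10 min after CellTiter-Glo addition at room temperature.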
# FLuc inh: Firefly luciferase inhibition profiling of diverse chemical library using quantitative high-throughput screening. 76,000 compounds, 2.5% hits. Luciferin 4-monooxygenase (Photinus pyralis), P08659. AID 1347043, 2019. purified P. pyralis luciferase, luminescence, biochemical. Potency, µM (titrated, usually from 115 µM), actives largely listed as inhibitors; further: nearly all actives have a fitted effect of over 65% in size
#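 Biochemical qHTS: compound (6-point titration) added to 10uM D-luciferin plus 10uM ATP in Tris acetate pH 7.5 buffer with Mg, Tween-20 and BSA, then purified enzyme at 10nM; light output imaged.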
# NIH3T3 tox: Cytotoxic Profiling in NIH 3T3 Cell Line of Diverse Libraries Using Quantitative High-Throughput Screening; 94,000 compounds, 4.3% hits; NIH 3T3 viability, CellTiter-Glo ATP luminescence, 48-72 h; Potency, µM (highest dose often 96.7 µM), hits mostly inhibitors; further: nearly all actives have a fitted effect of over 55% in size
#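 ATP-dependent luminescence (CellTiter-Glo) served as the viability signal for NIH 3T3 cells treated with compound for 48 or 72 hr at 37 °C.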
# NPR1 antag: Natriuretic polypeptide receptor (hNpr1) antagonism - Primary qHTS | 76,000 compounds, 1.6% hits | HEK293 hNpr1 GloSensor cGMP, ANP-stimulated luminescence | Atrial natriuretic peptide receptor 1 (Homo sapiens), P16066 | Potency, µM (series often up to 46.3 µM), hits mostly inhibitors | AID 1347048, 2019; calls by dose curve; further: nearly all actives have a fitted effect of over 60% in size
#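 Compound pre-incubated 30 min at room temperature on GloSensor-loaded HEK293 cells stably carrying hNpr1 and the pGS-40F cGMP biosensor. Stimulation uses hNppA at 0.1 nM final; luminescence is taken at baseline and 20 min post-agonist.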
# A number is an active result; - = inactive; ? = inconclusive; . = no result given; ! = a repeat was not active. Shown are actives, neighbours in structure and some others; about 11% of the full set was active somewhere. Unless noted, the call rests on the fitted dose curve; in most records, active means well fitted curve in the direction sought with a large enough effect; inconclusive means small, poorly fitted or top-dose-only effect, or another doubt; inactive means no such curve, though single readings can be large; an effect the other way counts as inactive or inconclusive.
SMILES,HEK cytotox,FLuc inh,NIH3T3 tox,NPR1 antag
CC1(COCC2CC2)COc2ccc(C(=O)Nc3ccc4[nH]ccc4c3)cc2N1 (stereo not given),?,15.8µM,44.7µM,?
O=C(NCc1ccccc1)c1cn2cc(-c3ccc(C(F)(F)F)cc3)sc2n1,-,.,-,.
Cc1ccccc1CN1Cc2nc(-c3cnn(C)c3)ccc2OCC1=O,100µM,-,32µM,-
COc1ccc(OC)c(NC(=O)C2CCN(c3cnc4nccnc4c3)CC2)c1,40µM,-,?,-
COc1ccc(Nc2ccnc(N3CCN(C(=O)Nc4ccccc4)CC3)n2)cc1,25µM,.,?,.
CC(NC(=O)c1cc(-c2ccccc2C(F)(F)F)nc2c1cnn2C)C(C)(C)C (stereo not given),44.7µM,.,?,.
O=C(CCc1ccc(CC2CCN(Cc3c[nH]c4ccccc34)CC2)cc1)N1CCCC1,35µM,.,32µM,.
COCCOCc1nc(C2CCN(C(=O)Nc3ccccc3F)C2)no1 (stereo not given),-,.,-,.
Cc1ccc(-c2cccc(CN3CCCC(NC(=O)C(C)(C)C)C3)c2)cc1Cl (stereo not given),?,.,-,.
Cc1nn(-c2ccccc2)c2c1C(C(C)C)N(C1CN(C(=O)c3ccc(Cl)cc3)C1)C2=O (stereo not given),32µM,.,?,.
CSc1ccc(C(=O)N2CC(=O)NCC(C)(C)C2)cc1,-,.,?,.
O=S(=O)(c1ccccc1)N1CCCC(OCc2noc(C3CCOCC3)n2)C1 (stereo not given),-,.,-,.
COc1cccc(-c2cc(C(=O)N3CCC(Cc4ccccc4)CC3)c3cnn(C)c3n2)c1,45µM,.,?,.
CC(C)C(=O)N1CCC(Oc2ccccc2-c2nc(-c3cnccn3)no2)C1 (stereo not given),-,-,-,-
COc1ccc(CN2CCC3(C2)C(=O)N(c2ccccc2)c2ccccc23)cc1 (stereo not given),50.1µM,.,?,.
COc1ccc(-c2ccc3c(n2)c(=O)ncn3CC2CC2)cc1OC,-,-,?,-
O=C(O)CCC(=O)N1CCC(N(Cc2ccccc2)C2CCOCC2)CC1,-,-,-,-
Cc1ccc(C2Cn3nnc(-c4nc(-c5cccc(Cl)c5)no4)c3CO2)c(C)c1 (stereo not given),-,-,-,-
COc1cccc(-c2cc(C(=O)N3CCC(c4ccccc4)CC3)c3cnn(C)c3n2)c1,35µM,.,?,.
Cc1ccccc1-c1nccc2c(=O)cc(N3CCOCC3)oc12,?,-,35.5µM,-
COc1ccc(-c2noc([C@@H]3C[C@H](NCc4ccc(S(C)(=O)=O)cc4)CN3C)n2)cc1,?,45µM,-,?
COc1cccc(-c2nc(-c3c(C)noc3C)cc3c2cc(C)n3C)c1OC,?,-,25.1µM,-
COC(=O)c1cccc(NC(=O)c2ccc3c(c2)N(C)C2CCCCN2C3=O)c1 (stereo not given),?,?,?,-
CC1CCN(c2ccc(CNC(=O)c3ccc4c(c3)C(O)CCCCCN4C)cc2)CC1 (stereo not given),?,-,39.8µM,-
O=C(Nc1ccc(Cl)cc1)c1nc2c(o1)CCN(Cc1cnc[nH]1)CC2,?,70.8µM,?,?
SMILES,HEK cytotox,FLuc inh,NIH3T3 tox,NPR1 antag
COc1cccc(-c2cc(C(=O)NCc3ccccn3)c3cnn(C)c3n2)c1,79.4µM,.,?,.
COc1ccc(CN2CCNc3cc(Nc4cccnc4)ncc3C2)cc1O,?,-,?,-
CN(C1CCCc2ccccc21)S(C)(=O)=O (stereo not given),-,-,-,-
COCc1ccc2c(c1)c(OC(C)(C)C(=O)Nc1ccccn1)nn2Cc1ccccc1,63µM,-,?,-
CC(C)(C)C(=O)N1CCN(C(=O)c2cccc(-c3ccccn3)c2)CC1,-,.,-,.
Cc1cc(C)cc(NC(=O)N2c3ccccc3CC2c2noc(C3CCOCC3)n2)c1 (stereo not given),-,39.8µM,-,-
COc1ccc(CN2C(=O)[C@@H]3C[C@@H](CN3C(C)C)Oc3ccccc32)cc1,-,-,-,-
COCCNC(=O)c1cccc2c1CCN2C(=O)C1CC1,-,-,-,-
COc1ccc(-c2cc(N3CCCN(C(=O)c4cc5ccccc5[nH]4)CC3)n[nH]2)cc1,45µM,?,35µM,-
COC(=O)[C@@H]1Cc2ncn(C(C)C)c2CN1S(=O)(=O)c1cccc(C(F)(F)F)c1,-,-,?,-
CN1C[C@@H](NC(=O)c2ccc(C(C)(C)C)cc2)C[C@H]1c1nc(-c2ccc3c(c2)OCO3)no1,?,-,?,?
CCC1Oc2ccc(NC(=O)c3ccc([N+](=O)[O-])cc3)cc2CN(Cc2ccccc2)C1=O (stereo not given),-,-,-,-
COc1cccc(CN2CCC3(CC2)c2[nH]c4ccccc4c2CCN3C)c1,25µM,-,22µM,-
O=C(NCCc1ccccc1)C1(CCO)CCN(c2ncccn2)C1 (stereo not given),?,.,-,.
O=C(NCCc1ccccc1)NCC1CCC(=O)N(Cc2ccccc2)CC1 (stereo not given),-,.,-,.
Cc1nn(-c2ccc(C(C)(C)C)cc2)c(C)c1[C@@H]1C=C[C@@H](NC(=O)c2ccc(N(C)C)cc2)C1,?,-,?,-
Cc1c(-c2ccccc2)[nH]c2c(CNC(=O)c3ccc(=O)n(C)n3)cc(Cl)cc12,28µM,?,?,11µM
O=C1[C@@H]2C[C@@H](CN2Cc2ccc3c(c2)OCO3)Oc2ccccc2N1Cc1ccccn1,79µM,-,?,-
COc1ccccc1Nc1ccnc(N2CCC[C@H]2C(=O)NC2CCCC2)n1,?,.,-,.
O=C(c1ccc(C(F)(F)F)cc1)N1CCC2(C1)C(=O)N(CCc1ccccc1)c1ccccc12 (stereo not given),32µM,-,40µM!,?
COc1ccccc1Cn1c(=O)c(C(=O)N2CCN(C(=O)c3ccccc3C)CC2)nc2cccnc21,-,.,-,.
c1cncc(COc2cc3c(cn2)NCCN(Cc2ccsc2)C3)c1,?,-,-,-
COc1cccc(-c2cc(C3CCN(C(=O)Nc4ccc(F)cc4F)CC3)[nH]n2)c1,?,-,?,-
COc1cc(-c2nc(CN3CCCC(CN)C3)c(C)o2)cc2c1OCO2 (stereo not given),40µM,-,?,-
O=C(NCC1CCCCC1)c1ccc2c(c1)N(S(=O)(=O)c1ccccc1)CC2,?,-,39.8µM,-
SMILES,HEK cytotox,FLuc inh,NIH3T3 tox,NPR1 antag
COc1cccc(-c2cc(C3CCN(C(=O)Nc4cc(C)cc(C)c4)CC3)[nH]n2)c1,39.8µM,-,?,-
CCCN(C)C(=O)c1cn2cc(-c3cccc(Cl)c3)n(CC=C(C)C)c(=O)c2n1,28µM,-,40µM,-
O=C(C1CCCN1C(=O)c1ccc(F)cc1)N1CCC(N2Cc3ccccc3C2=O)CC1 (stereo not given),-,.,-,.
Cc1ccccc1-c1nccc2c(=O)cc(-c3ccncc3)oc12,100µM,-,?,-
O=C(Cc1ccccc1)N1C[C@@H](CO)[C@@H]2Oc3ccc(Cl)cc3[C@@H]21,79.4µM,.,?,.
Cc1nn2c(c1-c1ccccc1Oc1ccccc1)N(C(=O)c1cccc(C#N)c1)CCC2,71µM,-,?,-
O=C(NCc1cc2n(n1)CCNC2)c1cc2c(s1)CCCCC2,-,31.6µM,-,-

# Screening results from PubChem.
